Results: PubChem BioAssay AID1159580 (chemical genetic matrix, 2015)
“And” between values parts separate entries of the source, which are not always exact repeats. Identical values can stand only once. In all, about 5,500 compounds went through this assay and about 2,000 (36%) were called active. About 18% were inconclusive and are not listed. No stated cut-off is given here; in the data, active means normalized growth mostly below about 0.91 (no sharp cut-off); inconclusive means no clear call, values can overlap the other calls; inactive means mostly above about 0.92. The list shows a part of the results.

Experiment: chemical genetic growth profiling, strain panel (AID 1159580);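 further: tested at 20 µM; growth read once vehicle control cultures reached saturation at 30 °C; 1 = growth at the plate median or of vehicle wells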
Settings: S. cerevisiae deletion strains, growth OD

Measured: normalized growth

COc1cc2c(cc1OC)-c1cc3ccc(OC)c(OC)c3c[n+]1CC2
inactive: locus YAL013W, strain DEP1, stronger effect = lower value 0.993 | locus YAL021C, strain ccr4, stronger effect = lower value 0.988 | locus YAL026C, strain drs2, stronger effect = lower value 0.987 | locus YAL030W, strain snc1, stronger effect = lower value 0.988 | locus YBL061C, strain skt5, stronger effect = lower value 0.988 | locus YBR009C, strain hhf1, stronger effect = lower value 0.984 | locus YBR021W, strain FUR4, stronger effect = lower value 0.977 and 1.02 | locus YBR023C, strain chs3, stronger effect = lower value 0.983 | locus YBR171W, strain sec66, stronger effect = lower value 0.971 | locus YBR229C, strain ROT2, stronger effect = lower value 0.979 and 1 | locus YBR231C, strain swc5, stronger effect = lower value 0.981 | locus YBR279W, strain paf1, stronger effect = lower value 0.979 | locus YCL011C, strain gbp2, stronger effect = lower value 0.991 | locus YCL016C, strain dcc1, stronger effect = lower value 0.978 | locus YCL029C, strain bik1, stronger effect = lower value 0.991 and 1.01 | locus YCL061C, strain MRC1, stronger effect = lower value 0.989 | locus YCL069W, strain vba3, stronger effect = lower value 0.988 | locus YCR088W, strain abp1, stronger effect = lower value 0.98 | locus YDL005C, strain med2, stronger effect = lower value 0.975 | locus YDL035C, strain GPR1, stronger effect = lower value 1.1 and 0.985 | locus YDL040C, strain nat1, stronger effect = lower value 0.988 | locus YDL074C, strain BRE1, stronger effect = lower value 1.05 and 1.02 | locus YDL101C, strain DUN1, stronger effect = lower value 0.982 and 1.03 | locus YDL134C, strain PPH21, stronger effect = lower value 0.989 and 0.983 | locus YDL185W, strain tfp1, stronger effect = lower value 0.988 and 1.03 | locus YDL192W, strain arf1, stronger effect = lower value 0.991 and 1.01 | locus YDR001C, strain nth1, stronger effect = lower value 0.982 | locus YDR069C, strain doa4, stronger effect = lower value 0.976 | locus YDR101C, strain arx1, stronger effect = lower value 0.985 and 1.02 | locus YDR137W, strain rgp1, stronger effect = lower value 0.97 | locus YDR150W, strain NUM1, stronger effect = lower value 0.992 and 1.01 | locus YDR159W, strain sac3, stronger effect = lower value 0.999 | locus YDR162C, strain NBP2, stronger effect = lower value 1.01 and 1 | locus YDR195W, strain ref2 0.921 | locus YDR297W, strain sur2, stronger effect = lower value 0.984 | locus YDR318W, strain mcm21, stronger effect = lower value 0.987 and 1.01 | locus YDR334W, strain swr1, stronger effect = lower value 0.986 | locus YDR335W, strain msn5, stronger effect = lower value 0.99 | locus YDR388W, stronger effect = lower value 0.99 and 1.02 | locus YDR392W, strain spt3, stronger effect = lower value 1.01 | locus YDR502C, strain sam2, stronger effect = lower value 0.985 and 1.01 | locus YEL003W, strain gim4, stronger effect = lower value 0.99 | locus YEL037C, strain rad23, stronger effect = lower value 0.987 | locus YEL061C, strain CIN8 (second series), stronger effect = lower value 0.967 | locus YEL061C, strain CIN8, stronger effect = lower value 0.99 and 1.01 | locus YER015W, strain faa2, stronger effect = lower value 0.989 | locus YER016W, strain bim1, stronger effect = lower value 0.987 | locus YER110C, stronger effect = lower value 0.983 and 1.02 | locus YER111C, strain swi4, stronger effect = lower value 0.97 | locus YER155C, strain BEM2 (second series), stronger effect = lower value 0.909 | locus YER155C, strain BEM2, stronger effect = lower value 0.994 and 1.01 | locus YER167W, strain BCK2, stronger effect = lower value 0.977 and 0.997 | locus YFR010W, strain ubp6, stronger effect = lower value 0.969 | locus YGL078C, strain dbp3, stronger effect = lower value 0.991 and 1.01 | locus YGL086W, strain mad1, stronger effect = lower value 0.952 and 0.998 | locus YGL167C, strain pmr1, stronger effect = lower value 0.981 | locus YGL173C, strain kem1, stronger effect = lower value 0.98 | locus YGL227W, strain vid30, stronger effect = lower value 0.974 | locus YGL240W, strain doc1, stronger effect = lower value 0.969 | locus YGL248W, strain PDE1, stronger effect = lower value 0.983 and 1.02 | locus YGL253W, strain hxk2, stronger effect = lower value 0.996 | locus YGR078C, strain PAC10, stronger effect = lower value 1.01 | locus YGR135W, strain pre9, stronger effect = lower value 1 and 1.01 | locus YGR229C, strain SMI1, stronger effect = lower value 1.02 | locus YGR252W, strain gcn5, stronger effect = lower value 0.952 and 1.02 | locus YHR013C, strain ard1, stronger effect = lower value 0.966 | locus YHR027C, strain rpn1, stronger effect = lower value 0.975 | locus YHR030C, strain SLT2, stronger effect = lower value 0.989 and 1.04 and 1 | locus YHR079C, strain IRE1 (second series), stronger effect = lower value 0.991 and 1.02 | locus YHR079C, strain IRE1, stronger effect = lower value 1.03 | locus YHR094C, strain hxt1, stronger effect = lower value 0.991 and 1.02 | locus YHR129C, strain ARP1, stronger effect = lower value 0.987 and 1.01 | locus YHR142W, strain chs7, stronger effect = lower value 1.02 | locus YHR200W, strain rpn10, stronger effect = lower value 0.987 and 1 | locus YIL066C, strain RNR3, stronger effect = lower value 0.973 and 0.985 | locus YIL073C, strain SPO22, stronger effect = lower value 0.95 and 1.04 | locus YIL125W, strain kgd1, stronger effect = lower value 0.996 and 1.01 | locus YIR030C, strain dcg1, stronger effect = lower value 0.989 and 1.01 | locus YJL092W, strain hpr5, stronger effect = lower value 0.979 | locus YJL095W, strain BCK1 (second series), stronger effect = lower value 0.973 | locus YJL095W, strain BCK1, stronger effect = lower value 1 and 1.02 and 1.05 | locus YJL115W, strain asf1, stronger effect = lower value 0.975 | locus YJL129C, strain trk1, stronger effect = lower value 0.96 | locus YJL134W, strain LCB3, stronger effect = lower value 0.97 and 1 | locus YJL154C, strain vps35, stronger effect = lower value 0.98 | locus YJL164C, strain tpk1, stronger effect = lower value 0.98 | locus YJL166W, strain qcr8, stronger effect = lower value 0.974 | locus YJL168C, strain set2, stronger effect = lower value 0.989 and 1.02 | locus YJL187C, strain SWE1 (second series), stronger effect = lower value 0.997 and 1.05 | locus YJR043C, strain POL32, stronger effect = lower value 0.998 and 0.991 | locus YJR066W, strain TOR1, stronger effect = lower value 0.965
